# According to the supplement of paper PMC10338343:
# ± gives the standard deviation.
# Test system: EfPiwi piRISC loaded with piRNA #1 (26 nt)
# Assay: pre-steady-state target cleavage rate (min^-1); auxiliary factor: 500 nM Ephydatia muelleri Gtsf1; guide: piRNA #1 5'p-UGAGGUAGUAGGUUGUAUAGUAUCCA; MIWI and MILI are mouse PIWI proteins and EfPiwi is from a freshwater sponge; tags in brackets are library labels; higher = faster piRNA-guided slicing of the target
# Procedure, shortened: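 A burst-and-steady-state fit was used to obtain the pre-steady-state cleavage rate. The input data were sequencing reads of uncleaved targets, normalised to depth and to weakly complementary targets, from a […] transcribed, DNA-blocked target RNA library mixed with 1 nM active affinity-purified piRISC holding one synthetic guide, with or without 500 nM GTSF1 partner protein, in HEPES–potassium acetate buffer at 33 °C for 0–8 or 0–960 min. Three trials were pooled and k3 was capped at 0.0001 min^-1.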
row,Sequence,pre-steady-state target cleavage rate
1,GGAGUGGAUACUAUACAACCUACUAGGACA,0.00314 ± 0.0029
2,GGAGAGGAUACUAUACAACCUACUCCUCA,0.00473 ± 0.0025
3,GGAGAGGAUACUAUACAACCUACCUACCUCA,0.00412 ± 0.0014
4,GGAGUGGAUACUAUACAACCAACUUCCUCA,0.00287 ± 0.0019
5,GGAGACCUAACUAUACAACGAACUACCUCA,< 0.0001
6,GGAGACCUAACUAUACAACGUAGUACCUCA,0.00322 ± 0.0027
7,GGAGACGAUUCUAUACAACCUACUUCCUCA,0.00271 ± 0.0022
8,GGAGAGGAUACUAUACAGACCUACUACCUCA,0.00626 ± 0.0046
9,GGAGUGGAUAGUAUACAACCUACUAGCUCA,0.00291 ± 0.0018
10,GGAGAGGAUAGUAUACAACCAACUACCUCA,0.00242 ± 0.0023
11,GGAGACGAUACUAUACGAACCUACUACCUCA,0.00658 ± 0.0033
12,GGAGACCUUACUAUACAACCUACUACCUCCA,0.00652 ± 0.0028
13,GGAGACGAUACUAUACAACCUUACUACCUCA,0.00805 ± 0.0039
14,GGAGACCUUACUGAUACAACCUACUACCUCA,0.0403 ± 0.016
15,GGAGAGGAUACUAUACAUCCUACUAGCUCA,0.00277 ± 0.0019
16,GGAGACCUAACUAUACAACCUACUACCUCA [g2:g21:cont:t1A],0.013 ± 0.0043
17,GGAGACCAUACUCAUACAACCUACUACCUCA,0.0108 ± 0.0052
18,GGAGUGGAUACUAUACAACCUUGAACCUCA,0.00462 ± 0.0029
19,GGAGACGAUACUAUACAACCUACUACCGCA,0.00926 ± 0.0033
20,GGAGAGGAUACUAUACAACCUAACUACCUCA,0.00656 ± 0.0027

row,Sequence,pre-steady-state target cleavage rate
1,GGAGACCAGACUAUACAACCUACUACCUCA,0.00856 ± 0.0055
2,GGAGAGGAUACUGAUACAACCUACUACCUCA,0.00615 ± 0.0037
3,GGAGUGGAUACUAUACAACCUACAACGUCA,0.00302 ± 0.0017
4,GGAGACGAUACUAUACAACCUAGUACCUGA,0.00389 ± 0.001
5,GGAGACCUAUGUAUACAACCUGACUACCUCA,< 0.0001
6,GGAGACCUAACUAUAACAACCUACUACCUCA,0.00912 ± 0.005
7,GGAGACCUAUGAUAUGUUGGUACUACCUCU [g2:g10:cont:t1U],< 0.0001
8,GGAGAGGAUACUAUACAACCUCCUACCUCA,0.0065 ± 0.0026
9,GGAGUGGAUACUAUACAACCUACUACCUCCA,0.274 ± 0.077
10,GGAGAGGAUACUAUACAACCUUGUACCUCA,0.00294 ± 0.0029
11,GGAGUGGAUACUAUACAACCUAGUUCCUCA,0.00239 ± 0.0021
12,GGAGAGGAUACUAUACAACCUUCUAGCUCA,0.00404 ± 0.0021
13,GGAGUGGAUACUAUACAACCUUCUACCACA,0.00272 ± 0.0016
14,GGAGUGGAUACUAUACAACCUAGUACCUGA,0.00271 ± 0.001
15,GGAGUGGAUACUAUACAAACCUACUACCUCA,0.0643 ± 0.023
16,GGAGUGGAUACUAUACAACCCUACUACCUCA,0.00375 ± 0.0023
17,GGAGACCUUACUAUACAAGCUACUACCACA,0.00275 ± 0.0027
18,GGAGACGAUACUAUACAACCUACUUGGAGA [g7:g24:cont:t1A],0.00429 ± 0.0022
19,GGAGACCUAACUAUACAAGCUAGUACCUCA,0.00423 ± 0.0037
20,GGAGUGGAUACUAUACAAGCCUACUACCUCA,0.0104 ± 0.0053
